Reference: PubChem BioAssay AID1159580 (chemical genetic matrix, 2015)
Hit rate of the full screen: of about 5,500 compounds, about 2,000 (36%) were called active. Not shown: some 18% with an inconclusive outcome. Some of the results follow. Values without a mark were called inactive. Cut-off read from the data, not from the text of the source: active = normalized growth mostly below about 0.91 (no sharp cut-off); inconclusive = no clear call, values can overlap the other calls; inactive = mostly above about 0.92.

Test: chemical genetic growth profiling, strain panel (AID 1159580);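 note: tested at 20 µM; growth read once vehicle control cultures reached saturation at 30 °C; 1 = growth at the plate median or of vehicle wells; lower values mean less growth of the strain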
Settings: growth OD

CC(=O)O.CC(=O)O.[Cd]
normalized growth (S. cerevisiae deletion strains, locus YJR043C, strain POL32, stronger effect = lower value): 0.298 (active) | normalized growth (S. cerevisiae deletion strains, locus YJR075W, strain HOC1, stronger effect = lower value): 0.202 (active) | normalized growth (S. cerevisiae deletion strains, locus YKL009W, strain mrt4, stronger effect = lower value): 0.639 (active) | normalized growth (S. cerevisiae deletion strains, locus YKL068W, stronger effect = lower value): 0.651 (active) | normalized growth (S. cerevisiae deletion strains, locus YKL085W, strain MDH1 (second series), stronger effect = lower value): 0.372 (active) | normalized growth (S. cerevisiae deletion strains, locus YKL085W, strain MDH1, stronger effect = lower value): 0.372 (active) | normalized growth (S. cerevisiae deletion strains, locus YKL160W, strain elf1, stronger effect = lower value): 0.533 (active) | normalized growth (S. cerevisiae deletion strains, locus YKL190W, strain CNB1, stronger effect = lower value): 0.125 (active) | normalized growth (S. cerevisiae deletion strains, locus YKR001C, strain vps1, stronger effect = lower value): 0.12 (active) | normalized growth (S. cerevisiae deletion strains, locus YKR026C, strain gcn3, stronger effect = lower value): 0.82 (active) | normalized growth (S. cerevisiae deletion strains, locus YKR091W, strain srl3, stronger effect = lower value): 0.793 (active) | normalized growth (S. cerevisiae deletion strains, locus YLL001W, strain dnm1, stronger effect = lower value): 0.68 (active) | normalized growth (S. cerevisiae deletion strains, locus YLL026W, stronger effect = lower value): 0.603 (active) | normalized growth (S. cerevisiae deletion strains, locus YLL041C, strain sdh2, stronger effect = lower value): 0.785 (active) | normalized growth (S. cerevisiae deletion strains, locus YLR027C, strain aat2, stronger effect = lower value): 0.664 (active) | normalized growth (S. cerevisiae deletion strains, locus YLR039C, strain RIC1, stronger effect = lower value): 0.166 (active) | normalized growth (S. cerevisiae deletion strains, locus YLR058C, strain SHM2, stronger effect = lower value): 0.154 (active) | normalized growth (S. cerevisiae deletion strains, locus YLR102C, strain apc9, stronger effect = lower value): 0.464 (active) | normalized growth (S. cerevisiae deletion strains, locus YLR221C, strain rsa3, stronger effect = lower value): 0.669 (active) | normalized growth (S. cerevisiae deletion strains, locus YLR258W, strain gsy2, stronger effect = lower value): 0.698 (active) | normalized growth (S. cerevisiae deletion strains, locus YLR262C, strain YPT6 (second series), stronger effect = lower value): 0.403 (active) | normalized growth (S. cerevisiae deletion strains, locus YLR262C, strain YPT6, stronger effect = lower value): 0.133 (active) | normalized growth (S. cerevisiae deletion strains, locus YLR268W, strain sec22, stronger effect = lower value): 0.158 (active) | normalized growth (S. cerevisiae deletion strains, locus YLR320W, strain mms22, stronger effect = lower value): 0.696 (active) | normalized growth (S. cerevisiae deletion strains, locus YLR330W, strain CHS5, stronger effect = lower value): 0.811 (active) | normalized growth (S. cerevisiae deletion strains, locus YLR342W, strain FKS1 (second series), stronger effect = lower value): 0.311 (active) | normalized growth (S. cerevisiae deletion strains, locus YLR342W, strain FKS1, stronger effect = lower value): 0.862 (active) | normalized growth (S. cerevisiae deletion strains, locus YLR357W, strain rsc2, stronger effect = lower value): 0.522 (active) | normalized growth (S. cerevisiae deletion strains, locus YLR370C, strain arc18, stronger effect = lower value): 0.313 (active) | normalized growth (S. cerevisiae deletion strains, locus YLR371W, strain rom2, stronger effect = lower value): 0.188 (active) | normalized growth (S. cerevisiae deletion strains, locus YLR384C, strain iki3, stronger effect = lower value): 0.804 (active) | normalized growth (S. cerevisiae deletion strains, locus YLR418C, strain cdc73, stronger effect = lower value): 0.175 (active) | normalized growth (S. cerevisiae deletion strains, locus YML016C, strain PPZ1, stronger effect = lower value): 0.224 (active) | normalized growth (S. cerevisiae deletion strains, locus YML032C, strain rad52, stronger effect = lower value): 0.313 (active) | normalized growth (S. cerevisiae deletion strains, locus YML120C, strain ndi1, stronger effect = lower value): 0.695 (active) | normalized growth (S. cerevisiae deletion strains, locus YML124C, strain tub3, stronger effect = lower value): 0.304 (active) | normalized growth (S. cerevisiae deletion strains, locus YMR058W, strain fet3, stronger effect = lower value): 0.0708 (active) | normalized growth (S. cerevisiae deletion strains, locus YMR078C, strain ctf18, stronger effect = lower value): 0.462 (active) | normalized growth (S. cerevisiae deletion strains, locus YMR125W, strain sto1, stronger effect = lower value): 0.87 (active) | normalized growth (S. cerevisiae deletion strains, locus YMR129W, stronger effect = lower value): 0.802 (active) | normalized growth (S. cerevisiae deletion strains, locus YMR205C, strain PFK2, stronger effect = lower value): 0.675 (active) | normalized growth (S. cerevisiae deletion strains, locus YMR223W, strain ubp8, stronger effect = lower value): 0.271 (active) | normalized growth (S. cerevisiae deletion strains, locus YMR231W, strain pep5, stronger effect = lower value): 0.179 (active) | normalized growth (S. cerevisiae deletion strains, locus YMR263W, strain SAP30, stronger effect = lower value): 0.221 (active) | normalized growth (S. cerevisiae deletion strains, locus YMR307W, strain GAS1, stronger effect = lower value): 0.172 (active) | normalized growth (S. cerevisiae deletion strains, locus YNL067W, strain RPL9B, stronger effect = lower value): 0.289 (active) | normalized growth (S. cerevisiae deletion strains, locus YNL071W, strain lat1, stronger effect = lower value): 0.757 (active) | normalized growth (S. cerevisiae deletion strains, locus YNL128W, strain TEP1, stronger effect = lower value): 0.234 (active) | normalized growth (S. cerevisiae deletion strains, locus YNL153C, strain GIM3, stronger effect = lower value): 0.468 (active) | normalized growth (S. cerevisiae deletion strains, locus YNL209W, strain ssb2, stronger effect = lower value): 0.583 (active) | normalized growth (S. cerevisiae deletion strains, locus YNL233W, strain BNI4, stronger effect = lower value): 0.394 (active) | normalized growth (S. cerevisiae deletion strains, locus YNL248C, strain rpa49, stronger effect = lower value): 0.765 (active) | normalized growth (S. cerevisiae deletion strains, locus YNL250W, strain rad50, stronger effect = lower value): 0.269 (active) | normalized growth (S. cerevisiae deletion strains, locus YNL271C, strain bni1, stronger effect = lower value): 0.3 (active) | normalized growth (S. cerevisiae deletion strains, locus YNL298W, strain CLA4, stronger effect = lower value): 0.345 (active) | normalized growth (S. cerevisiae deletion strains, locus YNL307C, strain MCK1, stronger effect = lower value): 0.124 (active) | normalized growth (S. cerevisiae deletion strains, locus YNL322C, strain KRE1 (second series), stronger effect = lower value): 0.547 (active) | normalized growth (S. cerevisiae deletion strains, locus YNL322C, strain KRE1, stronger effect = lower value): 0.139 (active) | normalized growth (S. cerevisiae deletion strains, locus YNR049C, strain mso1, stronger effect = lower value): 0.819 (active) | normalized growth (S. cerevisiae deletion strains, locus YNR052C, strain pop2, stronger effect = lower value): 0.164 (active) | normalized growth (S. cerevisiae deletion strains, locus YOL006C, strain TOP1, stronger effect = lower value): 0.153 (active) | normalized growth (S. cerevisiae deletion strains, locus YOL012C, strain htz1): 0.261 | normalized growth (S. cerevisiae deletion strains, locus YOL147C, strain pex11, stronger effect = lower value): 0.32 (active) | normalized growth (S. cerevisiae deletion strains, locus YOR001W, strain rrp6, stronger effect = lower value): 0.752 (active) | normalized growth (S. cerevisiae deletion strains, locus YOR061W, strain CKA2, stronger effect = lower value): 0.269 (active) | normalized growth (S. cerevisiae deletion strains, locus YOR069W, strain VPS5, stronger effect = lower value): 0.222 (active) | normalized growth (S. cerevisiae deletion strains, locus YOR070C, strain gyp1, stronger effect = lower value): 0.669 (active) | normalized growth (S. cerevisiae deletion strains, locus YOR080W, strain dia2, stronger effect = lower value): 0.851 (active) | normalized growth (S. cerevisiae deletion strains, locus YOR083W, strain WHI5, stronger effect = lower value): 0.59 (active) | normalized growth (S. cerevisiae deletion strains, locus YOR106W, strain vam3, stronger effect = lower value): 0.408 (active) | normalized growth (S. cerevisiae deletion strains, locus YOR136W, strain idh2, stronger effect = lower value): 0.263 (active) | normalized growth (S. cerevisiae deletion strains, locus YOR144C, strain elg1, stronger effect = lower value): 0.461 (active) | normalized growth (S. cerevisiae deletion strains, locus YOR184W, strain ser1, stronger effect = lower value): 0.25 (active) | normalized growth (S. cerevisiae deletion strains, locus YOR265W, strain rbl2, stronger effect = lower value): 0.769 (active) | normalized growth (S. cerevisiae deletion strains, locus YOR270C, strain vph1, stronger effect = lower value): 0.405 (active) | normalized growth (S. cerevisiae deletion strains, locus YOR290C, strain snf2, stronger effect = lower value): 0.927 | normalized growth (S. cerevisiae deletion strains, locus YOR316C, strain cot1, stronger effect = lower value): 0.356 (active) | normalized growth (S. cerevisiae deletion strains, locus YPL051W, strain arl3, stronger effect = lower value): 0.207 (active) | normalized growth (S. cerevisiae deletion strains, locus YPL055C, strain LGE1, stronger effect = lower value): 0.169 (active) | normalized growth (S. cerevisiae deletion strains, locus YPL078C, strain atp4, stronger effect = lower value): 0.707 (active) | normalized growth (S. cerevisiae deletion strains, locus YPL106C, strain sse1, stronger effect = lower value): 1.01 | normalized growth (S. cerevisiae deletion strains, locus YPL240C, strain hsp82, stronger effect = lower value): 0.731 (active) | normalized growth (S. cerevisiae deletion strains, locus YPL241C, strain CIN2, stronger effect = lower value): 0.271 (active) | normalized growth (S. cerevisiae deletion strains, locus YPR119W, strain clb2, stronger effect = lower value): 0.433 (active) | normalized growth (S. cerevisiae deletion strains, locus YPR141C, strain kar3, stronger effect = lower value): 0.418 (active) | normalized growth (S. cerevisiae deletion strains, locus YPR163C, strain tif3, stronger effect = lower value): 0.441 (active) | normalized growth (S. cerevisiae deletion strains, locus YPR167C, strain met16, stronger effect = lower value): 0.387 (active) | normalized growth (S. cerevisiae deletion strains, strain wtn01, stronger effect = lower value): 0.254 (active) | normalized growth (S. cerevisiae strains, strain wild type, stronger effect = lower value): 0.13 (active)
